Source: PubChem (National Center for Advancing Translational Sciences (NCATS))
Pf Dd2 inh: Plasmodium falciparum Dd2 growth inhibition; P. falciparum Dd2 growth, SYBR Green, 72 h; Potency, µM (doses to about 28.9 µM), without a hit: top-dose activity, negative = inhibition, actives largely listed as inhibitors; 4.3% of 120,000 active; AID 1347417; active means well fitted inhibition curve with a large enough effect;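 further: plate controls were DMSO vehicle for no effect and reference drug for full effect; nearly all actives have a fitted effect of over 65% in size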
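Readout: SYBR Green fluorescence, 485 nm excitation, 535 nm emission, after ~16 h lysis at 37C. Before that, Dd2-infected red cells (2.5% hematocrit) grew 72 h with compound, 29 uM top final concentration.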
The depositor's hits bear a star; i = inactive; [ ] = remark or other dose. The full list was thinned out, with hits kept by preference. Potency means the concentration at half of the fitted maximal effect.

SMILES	Pf Dd2 inh
C[S+](=O)([O-])N1Cc2ccccc2CC2(CCCN(CCc3ccccc3)C2)C1 (stereo not given)	-29%
COc1ccc(-c2nnc3ccc(N(C)Cc4ccccc4)nn23)nc1	7.9µM*
O=C(N[C@H]1C[C@H]2C(=O)NC[C@@H](CCC(=O)N3CCCCC3)N2C1)c1ccc(F)c(Cl)c1	-5%
CN(CCc1ccccn1)[C@H]1[C@@H]2OC[C@@H](O2)[C@@H](NCc2ccc(F)cc2)[C@@H]1O	i
CC(C)OC(=O)c1cccnc1SCC(=O)Nc1ccc(C(F)(F)F)cc1Cl	3.2µM*
Clc1ccc(-c2cnc3n2C[C@H](CNCc2cccnc2)OC3)cc1	-11%[44.1 µM]
O=C(Nc1cccc(-c2ccc(N3CCOCC3)nn2)c1)Nc1ccc2c(c1)CCC2	i
CCN1CCN(CCNC(=O)CCC[C@H]2NC[C@@H]3C[C@H]2CN(Cc2ccccc2)C3)CC1	-23%
COc1ccc(Cl)cc1C(=O)N1CCC2(CC1)CN(C(C)=O)CC2CO (stereo not given)	-5%
CCOC(=O)c1ccc(N2C(=O)c3n[nH]c(-c4cccs4)c3C2c2ccc(CC)cc2)cc1 (stereo not given)	10µM*
COc1cccc(CN2CC[C@@]3(O)CCNC[C@H]3C2)c1OCCCn1ccnc1	4µM*
O=C1NCCN2CC3(CCN(C(=O)c4ccco4)CC3)CC12 (stereo not given)	12%
Cc1ccc(-c2ncc(C(=O)O)c(-c3ccncc3)n2)cc1	-19%
C[C@@H]1CN(C(=O)c2coc(COc3cccc(F)c3)n2)C[C@H](C)O1	-4%
Cc1ccc([S+](=O)([O-])N2CCCC(c3nn(-c4ccc(Cl)cc4)c(=O)[nH]3)C2)cc1 (stereo not given)	-21%
CCc1nnc([C@@H]2CC(F)(F)CN2C(=O)CCn2nc(C)cc2C)o1	23%
C=CCOC(=O)C1=C(C)N(Cc2ccc(Br)cc2)C(=O)CC1c1ccccc1Cl (stereo not given)	-22%
O=C(c1cccc(Cl)c1)N1CC(CNc2cccnc2)C2(C1)CN(c1ccccc1)C2 (stereo not given)	13µM*
Clc1ccc(-c2nnc3n2CCN(CC2CCCCC2)C3)cc1	-26%
CCCc1ccc2oc(C(=O)N(C)CCC3CCCCO3)c(C)c2c1 (stereo not given)	10µM*
O=C(c1cc(-c2ccccc2)n[nH]1)N1CCC2(CC1)N=C(c1ccccc1)NO2	i
CS(=O)(=O)N1Cc2ccccc2CC2(CCCN2Cc2cccnc2)C1 (stereo not given)	-8%
O=C(Nc1nccs1)C1CC(=O)N(c2n[nH]c3ccccc23)C1 (stereo not given)	-11%
CN(Cc1cc(-c2cccs2)n[nH]1)C[C@@H]1CCCN2CCCC[C@H]12	7.1µM*
COc1ccc(C(=O)N2CCCC2)c(OC2CCN(C(=O)c3ccn[nH]3)CC2)c1	-11%
SMILES	Pf Dd2 inh
Cc1cc(C)c(CNC(=O)c2cc(-c3cccnc3)cc3c2OCCN3C)c(=O)[nH]1	-13%[44.1 µM]
CCCN(CC1CCOC1)S(=O)(=O)c1ccc(F)cc1F (stereo not given)	23%[5.79 µM]
O=C(c1cc(CN2CCOCC2)on1)N1CCC(c2nc(C3CCOCC3)no2)C1 (stereo not given)	20%
CCC(CC)c1cc([C@H]2CN3CC[C@H]2C[C@@H]3CNC(C)=O)nc(-c2ccncc2)n1	2µM*
CCOc1ccc(CN2CCNC(=O)C2CC(=O)N2CCCCCC2)cc1 (stereo not given)	2%
CC(C)=CC(=O)NCCC[C@H](NC(=O)[C@@H]1[C@@H](NC(=O)Nc2ccc(F)cc2F)CCN1C(=O)C=C(C)C)C(N)=O	7%
COCCc1noc(C2CN(C(=O)C(C)C)C2)n1	11%
COc1ccc(NC(=O)N2CCCCCC2c2nc(-c3cccnc3)no2)cc1 (stereo not given)	i
Cc1cnc(C(=O)N2CCC3(CC2)CC(CO)N(C(=O)c2ccccc2)C3)cn1 (stereo not given)	-10%
CC(C)NC(=O)O[C@@H]1CC[C@]2(C)C(CC[C@@H](O)[C@H]2CC(=O)NCc2ccco2)[C@]1(C)CO (stereo not given in full)	-11%
CN(C)C(=O)N1CCN(C(=O)c2noc3c2CCCC3)[C@H]2CS(=O)(=O)C[C@H]21	i
O=C(Nc1cccnc1)N1CCOC[C@H](Oc2ccc(C(F)(F)F)cc2)C1	-20%[44.1 µM]
COCC(=O)NC[C@@H]1C=C(C)[C@H](Cc2nnc(-c3cncn3C)o2)C[C@H]1C(C)C	i
CC1CCc2nc(NC(=O)Cc3ccc(Cl)cc3)sc2C1 (stereo not given)	84%
CCC(=O)N1CCN(c2nc3c(s2)CC(C(=O)NCc2ccc(F)cc2)CC3)CC1 (stereo not given)	-29%
CN(C)C[C@@H]1CN(C)C[C@H]1NC(=O)c1ccc(C(F)(F)F)cc1	-28%
O=C(Nc1cccc(-c2nc3cc(Cl)ccc3o2)c1)c1cc([N+](=O)[O-])ccc1N1CCOCC1	i
CC(=O)Nc1ccc(CN(C)C2CCc3ccccc32)cc1 (stereo not given)	-8%[44.1 µM]
CCN1CCN(C(=O)Cn2c(-c3cccs3)cc3ccccc32)CC1	-21%
O=C(NCc1ccc(F)cc1)[C@@H]1C[C@@H](c2ccc(F)cc2)N([S+](=O)([O-])c2cccnc2)C1	i
COc1cccc(CCC(=O)N2[C@@H]3CC[C@H]2CC(NC(=O)c2ccncc2)C3)c1 (stereo not given in full)	-6%
O=C(NC1CC(=O)N(CCCc2ccccc2)C1)c1ccoc1 (stereo not given)	-17%
COc1ccc(CCN2C(=O)c3[nH]nc(-c4ccccc4O)c3C2c2cccc(OC)c2)cc1 (stereo not given)	10µM*
COc1ccc(C(=O)NCCC2CCN(C(=O)Nc3ccc(F)cc3)CC2)cc1OC	i
CN(C)CCN1CCCN(C(=O)CCc2ccccc2)c2ccccc21	7.1µM*
SMILES	Pf Dd2 inh
COc1ccc(C(=O)N[C@@H]2CCC[C@@H]2C(=O)N2CCN(c3ncccn3)CC2)cn1	-14%
Cc1ccc(CNC(=O)Cn2ccn3nc4c(c3c2=O)CCCCC4)cc1	-4%
CCCn1ccnc1CN1CCCC12CCN(c1ccc(C(F)(F)F)cn1)CC2	11µM*
COc1ccc(S(=O)(=O)NC(C)(C)CO)cc1-c1nnc2c3ccccc3c(C)nn12	i
CCCc1nnc([C@H]2CCN(C3CCN(C(C)=O)CC3)C2)o1	-5%[44.1 µM]
COc1ccc(CCc2nc3nccc(-c4ccc(OC)c(OC)c4)n3n2)cc1	13µM*
COc1ccc(C(Nc2ccccn2)c2ccc3ccc(C)nc3c2O)cc1C (stereo not given)	21%
Cc1ccc(CC(=O)N(Cc2nc(-c3ccc(C)cc3)no2)C(C)C)cc1	-22%
Cc1cnc(CC2CCN(C(=O)C3CC3)C2)n1C1CC1 (stereo not given)	i
COc1c(C)cc(C)cc1CN1CCC2(CC1)C(C(=O)O)CC(=O)N2C (stereo not given)	1%
Cc1oc2ccc(O)c(CN(C)Cc3ccccc3)c2c1C(=O)Nc1ccccc1	1.1µM*
CCc1ccc(C(=O)c2cn(CC(=O)Nc3cc(OC)cc(OC)c3)c3ccc(CC)cc3c2=O)cc1	22%
COc1ccc(O)c(CN2CCC(CO)(Cc3ccccc3Cl)CC2)c1	8.9µM*
